{"source": "paper PMC9911399", "about": "“Two distinct binding modes provide the RNA-binding protein RbFox with extraordinary sequence specificity”", "binders": {"B1": {"name": "GCUACCU (DNA:RNA)", "RNA": "GGGAGACCGGAAUUCAGAUUGUCCGCUACCUUUAAAUCCCGUCGUAGCCACCA", "DNA 1": "CAATCTGAATTCCGGTCTCCC", "DNA 2": "TGGTGGCTACGACGGGATT"}, "B2": {"name": "CCGCCGU (DNA:RNA)", "RNA": "B1 RNA with G25C, U27G, A28C, C30G", "DNA 1": "CAATCTGAATTCCGGTCTCCC", "DNA 2": "TGGTGGCTACGACGGGATT"}, "B3": {"name": "AUGCGAA (DNA:RNA)", "RNA": "GGGAGACCGGAAUUCAGAUUGUCCAUGCGAAUUAAAUCCCGUCGUAGCCACCA", "DNA 1": "CAATCTGAATTCCGGTCTCCC", "DNA 2": "TGGTGGCTACGACGGGATT"}, "B4": {"name": "CUGUCGA (DNA:RNA)", "RNA": "B3 RNA with A25C, C28U, G29C, A30G", "DNA 1": "CAATCTGAATTCCGGTCTCCC", "DNA 2": "TGGTGGCTACGACGGGATT"}, "B5": {"name": "AAGGGCC (DNA:RNA)", "RNA": "B3 RNA with U26A, C28G, A30C, A31C", "DNA 1": "CAATCTGAATTCCGGTCTCCC", "DNA 2": "TGGTGGCTACGACGGGATT"}, "B6": {"name": "CUCUACC (DNA:RNA)", "RNA": "B3 RNA with A25C, G27C, C28U, G29A, A30C, A31C", "DNA 1": "CAATCTGAATTCCGGTCTCCC", "DNA 2": "TGGTGGCTACGACGGGATT"}, "B7": {"name": "UAGCGCA (DNA:RNA)", "RNA": "B3 RNA with A25U, U26A, A30C", "DNA 1": "CAATCTGAATTCCGGTCTCCC", "DNA 2": "TGGTGGCTACGACGGGATT"}, "B8": {"name": "GUCCUCG (DNA:RNA)", "RNA": "B3 RNA with A25G, G27C, G29U, A30C, A31G", "DNA 1": "CAATCTGAATTCCGGTCTCCC", "DNA 2": "TGGTGGCTACGACGGGATT"}, "B9": {"name": "UCGUCCG (DNA:RNA)", "RNA": "B1 RNA with G25U, U27G, A28U, U31G", "DNA 1": "CAATCTGAATTCCGGTCTCCC", "DNA 2": "TGGTGGCTACGACGGGATT"}, "B10": {"name": "UCGUAUG (DNA:RNA)", "RNA": "B3 RNA with A25U, U26C, C28U, G29A, A30U, A31G", "DNA 1": "CAATCTGAATTCCGGTCTCCC", "DNA 2": "TGGTGGCTACGACGGGATT"}, "B11": {"name": "CGUAUGA (DNA:RNA)", "RNA": "B1 RNA with G25C, C26G, C29U, C30G, U31A", "DNA 1": "CAATCTGAATTCCGGTCTCCC", "DNA 2": "TGGTGGCTACGACGGGATT"}, "B12": {"name": "GGUAUGA (DNA:RNA)", "RNA": "B1 RNA with C26G, C29U, C30G, U31A", "DNA 1": "CAATCTGAATTCCGGTCTCCC", "DNA 2": "TGGTGGCTACGACGGGATT"}, "B13": {"name": "GUUAUGA (DNA:RNA)", "RNA": "B1 RNA with C26U, C29U, C30G, U31A", "DNA 1": "CAATCTGAATTCCGGTCTCCC", "DNA 2": "TGGTGGCTACGACGGGATT"}, "B14": {"name": "UAGUCAA (DNA:RNA)", "RNA": "B3 RNA with A25U, U26A, C28U, G29C", "DNA 1": "CAATCTGAATTCCGGTCTCCC", "DNA 2": "TGGTGGCTACGACGGGATT"}, "B15": {"name": "GUUGUUC (DNA:RNA)", "RNA": "B1 RNA with C26U, A28G, C29U, C30U, U31C", "DNA 1": "CAATCTGAATTCCGGTCTCCC", "DNA 2": "TGGTGGCTACGACGGGATT"}, "B16": {"name": "UGAAUCG (DNA:RNA)", "RNA": "B1 RNA with G25U, C26G, U27A, C29U, U31G", "DNA 1": "CAATCTGAATTCCGGTCTCCC", "DNA 2": "TGGTGGCTACGACGGGATT"}, "B17": {"name": "GAAUCGC (DNA:RNA)", "RNA": "B1 RNA with C26A, U27A, A28U, C30G, U31C", "DNA 1": "CAATCTGAATTCCGGTCTCCC", "DNA 2": "TGGTGGCTACGACGGGATT"}, "B18": {"name": "GAACCGU (DNA:RNA)", "RNA": "B1 RNA with C26A, U27A, A28C, C30G", "DNA 1": "CAATCTGAATTCCGGTCTCCC", "DNA 2": "TGGTGGCTACGACGGGATT"}, "B19": {"name": "GGAUCGC (DNA:RNA)", "RNA": "B1 RNA with C26G, U27A, A28U, C30G, U31C", "DNA 1": "CAATCTGAATTCCGGTCTCCC", "DNA 2": "TGGTGGCTACGACGGGATT"}, "B20": {"name": "GAAUCCG (DNA:RNA)", "RNA": "B1 RNA with C26A, U27A, A28U, U31G", "DNA 1": "CAATCTGAATTCCGGTCTCCC", "DNA 2": "TGGTGGCTACGACGGGATT"}, "B21": {"name": "CGAUCGC (DNA:RNA)", "RNA": "B1 RNA with G25C, C26G, U27A, A28U, C30G, U31C", "DNA 1": "CAATCTGAATTCCGGTCTCCC", "DNA 2": "TGGTGGCTACGACGGGATT"}, "B22": {"name": "GAAUCGU (DNA:RNA)", "RNA": "B1 RNA with C26A, U27A, A28U, C30G", "DNA 1": "CAATCTGAATTCCGGTCTCCC", "DNA 2": "TGGTGGCTACGACGGGATT"}, "B23": {"name": "UGAAUUG (DNA:RNA)", "RNA": "B1 RNA with G25U, C26G, U27A, C29U, C30U, U31G", "DNA 1": "CAATCTGAATTCCGGTCTCCC", "DNA 2": "TGGTGGCTACGACGGGATT"}, "B24": {"name": "UGAACCG (DNA:RNA)", "RNA": "B1 RNA with G25U, C26G, U27A, U31G", "DNA 1": "CAATCTGAATTCCGGTCTCCC", "DNA 2": "TGGTGGCTACGACGGGATT"}, "B25": {"name": "GAAUUGU (DNA:RNA)", "RNA": "B1 RNA with C26A, U27A, A28U, C29U, C30G", "DNA 1": "CAATCTGAATTCCGGTCTCCC", "DNA 2": "TGGTGGCTACGACGGGATT"}, "B26": {"name": "GAAAUCG (DNA:RNA)", "RNA": "B1 RNA with C26A, U27A, C29U, U31G", "DNA 1": "CAATCTGAATTCCGGTCTCCC", "DNA 2": "TGGTGGCTACGACGGGATT"}, "B27": {"name": "CGAAUCG (DNA:RNA)", "RNA": "B1 RNA with G25C, C26G, U27A, C29U, U31G", "DNA 1": "CAATCTGAATTCCGGTCTCCC", "DNA 2": "TGGTGGCTACGACGGGATT"}, "B28": {"name": "UCCCACC (DNA:RNA)", "RNA": "B1 RNA with G25U, U27C, A28C, C29A, U31C", "DNA 1": "CAATCTGAATTCCGGTCTCCC", "DNA 2": "TGGTGGCTACGACGGGATT"}, "B29": {"name": "GAGACGU (DNA:RNA)", "RNA": "B1 RNA with C26A, U27G, C30G", "DNA 1": "CAATCTGAATTCCGGTCTCCC", "DNA 2": "TGGTGGCTACGACGGGATT"}, "B30": {"name": "CGUCCCU (DNA:RNA)", "RNA": "B1 RNA with G25C, C26G, A28C", "DNA 1": "CAATCTGAATTCCGGTCTCCC", "DNA 2": "TGGTGGCTACGACGGGATT"}, "B31": {"name": "ACGGCGC (DNA:RNA)", "RNA": "B3 RNA with U26C, C28G, G29C, A30G, A31C", "DNA 1": "CAATCTGAATTCCGGTCTCCC", "DNA 2": "TGGTGGCTACGACGGGATT"}}, "note": "Substitutions are numbered along the chain they refer to; changes in the protein carry UniProt numbers. In all, about 16,000 sequences were measured (“ka relative to ugcaugu”: median about 0.096, highest 2% from about 0.35 on). This excerpt belongs to a sample that is enriched for the highest values."}
{"biological_target": "T1, RBFOX1 RRM RbFoxmut (Fox-RRM*) (Homo sapiens, UniProt Q9NWB1 109-208, R118D;E147R;N151S;E152T)", "T1 sequence": "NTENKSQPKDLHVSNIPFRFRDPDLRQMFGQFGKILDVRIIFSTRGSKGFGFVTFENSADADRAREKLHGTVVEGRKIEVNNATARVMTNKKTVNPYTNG", "assay": "EMSA; HiTS-Eq, 1 nM pool, 10 min; buffer printed only for the single-RNA assays: 10 mM Tris pH 7.5, 150 mM NaCl, 3.4 mM EDTA, 0.001% NP-40, 30 C", "conditions": "tags: His6 N-terminal (pET28a); label: 5' 32P", "how_it_was_run": "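Purified RbFox RRM, wild type or mutant, was incubated for 10 min in 50 µL with 1 nM of a 5′-radiolabelled RNA pool carrying 7 randomized nucleotides, whose flanks were annealed to DNA oligonucleotides, over a series of increasing protein concentrations. Unbound RNA was resolved on 8% native PAGE, cut out, reverse-transcribed, barcoded by PCR and sequenced on an Illumina HiSeq 2500. Relative association constants were derived from changes in read counts for each RNA species versus the control reaction and normalised to the cognate motif.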"}
{"binder": "B1", "binding signal": "0.0731 KA relative to UGCAUGU"}
{"binder": "B2", "binding signal": "0.133 KA relative to UGCAUGU"}
{"binder": "B3", "binding signal": "0.131 KA relative to UGCAUGU"}
{"binder": "B4", "binding signal": "0.0775 KA relative to UGCAUGU"}
{"binder": "B5", "binding signal": "0.148 KA relative to UGCAUGU"}
{"binder": "B6", "binding signal": "0.0729 KA relative to UGCAUGU"}
{"binder": "B7", "binding signal": "0.124 KA relative to UGCAUGU"}
{"binder": "B8", "binding signal": "0.114 KA relative to UGCAUGU"}
{"binder": "B9", "binding signal": "0.0959 KA relative to UGCAUGU"}
{"binder": "B10", "binding signal": "0.87 KA relative to UGCAUGU"}
{"binder": "B11", "binding signal": "0.258 KA relative to UGCAUGU"}
{"binder": "B12", "binding signal": "0.468 KA relative to UGCAUGU"}
{"binder": "B13", "binding signal": "0.206 KA relative to UGCAUGU"}
{"binder": "B14", "binding signal": "0.0801 KA relative to UGCAUGU"}
{"binder": "B15", "binding signal": "0.106 KA relative to UGCAUGU"}
{"binder": "B16", "binding signal": "0.363 KA relative to UGCAUGU"}
{"binder": "B17", "binding signal": "0.512 KA relative to UGCAUGU"}
{"binder": "B18", "binding signal": "0.126 KA relative to UGCAUGU"}
{"binder": "B19", "binding signal": "0.23 KA relative to UGCAUGU"}
{"binder": "B20", "binding signal": "0.219 KA relative to UGCAUGU"}
{"binder": "B21", "binding signal": "0.0736 KA relative to UGCAUGU"}
{"binder": "B22", "binding signal": "0.576 KA relative to UGCAUGU"}
{"binder": "B23", "binding signal": "0.174 KA relative to UGCAUGU"}
{"binder": "B24", "binding signal": "0.0911 KA relative to UGCAUGU"}
{"binder": "B25", "binding signal": "0.192 KA relative to UGCAUGU"}
{"binder": "B26", "binding signal": "0.0585 KA relative to UGCAUGU"}
{"binder": "B27", "binding signal": "0.374 KA relative to UGCAUGU"}
{"binder": "B28", "binding signal": "0.0864 KA relative to UGCAUGU"}
{"binder": "B29", "binding signal": "0.0818 KA relative to UGCAUGU"}
{"binder": "B30", "binding signal": "0.0565 KA relative to UGCAUGU"}
{"binder": "B31", "binding signal": "0.119 KA relative to UGCAUGU"}
